In paper PMC4336329 (PLoS ONE, 2015):
Out of some 310,000 compounds screened, about 14,000 (4.5%) showed an effect of 50% or more. The effect is printed as a negative number. The sample as a whole holds a higher share of strong results than the screen did.

biological target: human ether-à-go-go-related gene (hERG) potassium channel (human, UniProt Q12809); test: primary screen, population patch clamp on CHO cells stably expressing hERG; higher = less effect of the substance
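Note: peak tail current of the secondary pulse compared with the same well before compound.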

Sequence of human ether-à-go-go-related gene (hERG) potassium channel (Q12809 whole entry, looked up): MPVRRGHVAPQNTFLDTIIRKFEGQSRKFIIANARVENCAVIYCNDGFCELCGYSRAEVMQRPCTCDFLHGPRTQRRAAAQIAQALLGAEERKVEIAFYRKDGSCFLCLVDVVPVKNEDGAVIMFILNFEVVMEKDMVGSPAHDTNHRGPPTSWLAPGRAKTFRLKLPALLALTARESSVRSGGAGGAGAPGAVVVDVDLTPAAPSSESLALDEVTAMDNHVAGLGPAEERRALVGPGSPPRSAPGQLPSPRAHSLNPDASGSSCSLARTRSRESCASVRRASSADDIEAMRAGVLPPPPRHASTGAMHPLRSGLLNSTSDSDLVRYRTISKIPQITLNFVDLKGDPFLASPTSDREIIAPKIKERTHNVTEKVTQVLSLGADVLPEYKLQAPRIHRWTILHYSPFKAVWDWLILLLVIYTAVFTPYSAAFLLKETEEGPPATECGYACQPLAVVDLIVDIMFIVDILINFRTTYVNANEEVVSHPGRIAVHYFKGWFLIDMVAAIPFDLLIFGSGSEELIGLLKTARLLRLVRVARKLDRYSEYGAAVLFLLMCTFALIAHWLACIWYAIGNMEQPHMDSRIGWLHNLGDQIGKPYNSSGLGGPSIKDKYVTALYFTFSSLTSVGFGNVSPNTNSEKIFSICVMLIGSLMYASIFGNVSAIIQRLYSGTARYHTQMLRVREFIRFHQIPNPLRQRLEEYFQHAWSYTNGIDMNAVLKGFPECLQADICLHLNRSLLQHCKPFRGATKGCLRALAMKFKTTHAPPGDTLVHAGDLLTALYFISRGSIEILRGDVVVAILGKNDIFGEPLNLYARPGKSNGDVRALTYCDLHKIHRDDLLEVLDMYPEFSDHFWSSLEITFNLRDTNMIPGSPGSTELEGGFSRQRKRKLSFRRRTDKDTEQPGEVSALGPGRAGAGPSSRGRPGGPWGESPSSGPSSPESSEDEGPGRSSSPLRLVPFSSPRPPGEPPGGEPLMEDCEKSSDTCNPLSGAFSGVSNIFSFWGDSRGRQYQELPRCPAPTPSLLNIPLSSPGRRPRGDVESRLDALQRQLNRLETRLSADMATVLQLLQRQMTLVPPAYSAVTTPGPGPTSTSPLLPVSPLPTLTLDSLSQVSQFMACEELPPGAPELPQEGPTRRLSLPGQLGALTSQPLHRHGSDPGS

Row | Structure (SMILES) | hERG current change (%, negative = inhibition) at 10uM
1 | Cc1ccc(S(=O)(=O)N2CCN(C(=O)c3ccc(COc4ccccc4)o3)CC2)cc1 | -0.773%
2 | N#Cc1ccc(OCC(=O)Nc2cc(S(=O)(=O)N3CCCCC3)ccc2N2CCCCC2)cc1 | -13.3%
3 | CCCCOc1ccc(CSc2nnc(C)n2N)cc1[N+](=O)[O-] | -31.5%
4 | CCOc1ccc(NC(=O)C(=O)NCCN2CCN(S(=O)(=O)c3ccc(C)cc3)CC2)cc1 | 8.62%
5 | COc1cc(NC(=O)c2ccccc2Cl)c(OC)cc1NC(=O)CN1CCOCC1 | -3.34%
6 | Cc1ccc(NC(=O)CN(C)C(=O)c2nn(C)c(=O)c3ccccc23)cc1 | -35.7%
7 | CC(C)c1[nH]nc2c1C1(CCN(Cc3ccccc3)CC1)C(C#N)=C(N)O2 | -25.5%
8 | Cc1nonc1NC(=O)CSc1nc2ccc(Cl)cc2[nH]1 | 3.09%
9 | CC1CCN(c2nc(-c3ccc(F)cc3)cc(C(F)(F)F)n2)CC1 | 15.6%
10 | COC(=O)c1cccc(NC(=O)c2ccco2)c1 | 4.02%
11 | CCc1nnc(SCC(=O)Nc2nccs2)n1CC | 18%
12 | Cc1ccc2nc3c(cc(C(=O)NCCc4ccccc4)c(=N)n3CCCN3CCOCC3)c(=O)n2c1 | -80.6%
13 | Cc1cc(C(=O)N/N=C2\CCCC(C)C2)n[nH]1 (stereo not shown) | 11%
14 | CCOCCCNC(=S)Nc1ccc2nc(N3CCOCC3)cc(C)c2c1 | -7.68%
15 | COCCCNC(=O)Cn1cc(C(C)=O)c2ccccc21 | 17.7%
16 | Cc1ccc(S(=O)(=O)N2CCN(CC(=O)Nc3ccc(N4CCOCC4)cc3)CC2)cc1C | -11.5%
17 | Cc1ccc(C)c(NC(=S)NCCN(C2CCCCC2)C2CCCC2)c1 | -68.5%
18 | Cc1c(NP(=O)(C(C)(C)C)C(C)(C)C)c(=O)n(-c2ccccc2)n1C | 26.4%
19 | CCCNC(=O)CN1CCC(c2nc3ccccc3[nH]2)CC1 | 15.6%
20 | O=C(CSc1nc2ccccc2c(=O)n1CCCO)NCc1ccccc1 | -41.5%
21 | CCc1nc(NCCO)c(C#N)c2c1CCCC2 | 13.4%
22 | COc1ccc(C(C)NC(=S)NCc2ccc(F)cc2)cc1 (stereo not shown) | 0.1%
23 | O=C(CC1SC(N2CCCCC2)=NC1=O)Nc1ccc(C(=O)O)cc1 (stereo not shown) | 22.1%
24 | C=CCNC(=S)N1CCN(CCN=Cc2c(C)[nH]n(-c3ccc([N+](=O)[O-])cc3)c2=O)CC1 | -72.1%
25 | Cc1ccc(CN2CC(C(=O)N3CC(C)CC(C)C3)CC2=O)cc1 (stereo not shown) | -6.13%
26 | O=C(COc1ccc(Cl)cc1Cl)Nc1ccc(CN2CCCCC2)cc1 | -67.9%

Row | Structure (SMILES) | hERG current change (%, negative = inhibition) at 10uM
27 | Cc1ccc(-n2cc3ccc([N+](=O)[O-])cc3n2)cc1 | 5.28%
28 | CN(Cc1ccc2ccccc2c1)C(=O)c1ccc(C(F)(F)F)cc1 | 26.1%
29 | O=C(Nc1ccc(CN2CCCCC2)cc1)c1cccc(Br)c1 | -86.7%
30 | Cc1nn(-c2ccccc2)c2nc(=O)n(-c3ccccc3)cc12 | -10.9%
31 | CCN(CC)CCN(C(=O)C1=COCCO1)c1nc2cc3c(cc2s1)OCO3.Cl | -72%
32 | COc1ccc(C(O)Cn2c(=N)n(CCCN(C)C)c3ccccc32)cc1.Cl (stereo not shown) | -13%
33 | CCOC(=O)C1=C(C)N(C)C(=S)N(C)C1c1ccc(OC)cc1 (stereo not shown) | -10.5%
34 | CCOc1ccccc1CNc1nc2nc3c(c(=O)n2[nH]1)CCC3 | 19.6%
35 | O=C(c1ccc(N2CCOCC2)c([N+](=O)[O-])c1)N1CCN(Cc2ccccc2)CC1 | -66.9%
36 | O=C(Cc1ccccc1)N1CCC(c2nc(-c3ccc(F)cc3)no2)CC1 | -50.6%
37 | Cc1cc(N)n2nc(-c3ccc(C(C)(C)C)cc3)cc2n1 | 8.26%
38 | CCn1c2ccccc2c2cc(N=C3SC(CC(=O)Nc4ccccc4OC)C(=O)N3CCOC)ccc21 (stereo not shown) | -3.75%
39 | Cc1ccccc1N1CCN(CC(=O)NCc2ccc(Cl)cc2)CC1 | -27%
40 | CCOC(=O)c1ccc(Oc2nc(OC)nc(N(C)C)n2)cc1 | 6.27%
41 | O=C(Nc1ccc(Br)cc1)N1CCCC(O)C1 (stereo not shown) | 6.54%
42 | CCOC(=O)N1CCC(N2C(=O)c3ccccc3C2Nc2ccc(S(=O)(=O)N3CCCCC3)cc2)CC1 (stereo not shown) | -58%
43 | COc1ccc(N2CCN(C(=O)Cn3cnc4c3c(=O)n(C)c(=O)n4C)CC2)cc1 | 5.48%
44 | O=C(CN1C(=O)/C(=C/c2ccccc2)SC1=S)Nc1ncc(Cc2ccccc2)s1 | 7.31%
45 | CN(C)C1=NC[C@H](Cc2ccccc2)N1CCCC1CCCCC1 | -70.8%
46 | Cc1ccc(Nc2ccc3nonc3c2[N+](=O)[O-])cc1 | 2.88%
47 | COC(=O)C1=C(C)NC2=C(C(=O)c3ccccc32)C1c1cccc(OC)c1 (stereo not shown) | 4.97%
48 | CC(=O)N1CC(C)Sc2ccc(S(=O)(=O)NCCc3cccc(C)c3)cc21 (stereo not shown) | 0.141%
49 | COc1cccc(CNC(=O)c2nnn(CC(=O)Nc3ccc(Br)cc3)c2N)c1 | 17.5%
50 | O=C1CCCC2=C1C(c1ccc(O)c(Br)c1)C1=C(CCCC1=O)N2c1ccccc1 | -33%
51 | CC(C)NC(=O)CN1CCC(c2nc3ccccc3[nH]2)CC1 | -8.64%
52 | C[C@H](NS(=O)(=O)c1ccc2c(c1)OCCCO2)C(=O)N1CCN(c2ccc(F)cc2)CC1 | -34.8%
